# Tests used:
# [1] = target: PHD finger protein 12 (UniProt Q96QT6); experiment: other; cross-linking mass spectrometry; other
# [2] = target: Histone deacetylase 2 (UniProt Q92769); experiment: cross-link between two proteins; cross-linking mass spectrometry
# Chain of Histone deacetylase 2 (Q92769 whole entry): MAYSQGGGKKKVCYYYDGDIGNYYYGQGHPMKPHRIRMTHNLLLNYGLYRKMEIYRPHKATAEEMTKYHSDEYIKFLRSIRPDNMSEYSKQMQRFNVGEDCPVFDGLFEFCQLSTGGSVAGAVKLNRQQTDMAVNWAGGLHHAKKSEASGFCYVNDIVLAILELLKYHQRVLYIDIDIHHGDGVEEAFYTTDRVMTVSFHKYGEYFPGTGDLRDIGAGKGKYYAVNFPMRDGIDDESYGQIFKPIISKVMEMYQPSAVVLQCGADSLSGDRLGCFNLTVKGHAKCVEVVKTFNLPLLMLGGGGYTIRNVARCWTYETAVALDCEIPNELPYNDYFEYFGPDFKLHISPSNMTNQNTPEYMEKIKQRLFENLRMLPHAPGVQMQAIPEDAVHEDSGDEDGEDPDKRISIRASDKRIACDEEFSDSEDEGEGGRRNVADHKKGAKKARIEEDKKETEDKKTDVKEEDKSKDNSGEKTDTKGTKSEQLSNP
# Chain of PHD finger protein 12 (Q96QT6 whole entry): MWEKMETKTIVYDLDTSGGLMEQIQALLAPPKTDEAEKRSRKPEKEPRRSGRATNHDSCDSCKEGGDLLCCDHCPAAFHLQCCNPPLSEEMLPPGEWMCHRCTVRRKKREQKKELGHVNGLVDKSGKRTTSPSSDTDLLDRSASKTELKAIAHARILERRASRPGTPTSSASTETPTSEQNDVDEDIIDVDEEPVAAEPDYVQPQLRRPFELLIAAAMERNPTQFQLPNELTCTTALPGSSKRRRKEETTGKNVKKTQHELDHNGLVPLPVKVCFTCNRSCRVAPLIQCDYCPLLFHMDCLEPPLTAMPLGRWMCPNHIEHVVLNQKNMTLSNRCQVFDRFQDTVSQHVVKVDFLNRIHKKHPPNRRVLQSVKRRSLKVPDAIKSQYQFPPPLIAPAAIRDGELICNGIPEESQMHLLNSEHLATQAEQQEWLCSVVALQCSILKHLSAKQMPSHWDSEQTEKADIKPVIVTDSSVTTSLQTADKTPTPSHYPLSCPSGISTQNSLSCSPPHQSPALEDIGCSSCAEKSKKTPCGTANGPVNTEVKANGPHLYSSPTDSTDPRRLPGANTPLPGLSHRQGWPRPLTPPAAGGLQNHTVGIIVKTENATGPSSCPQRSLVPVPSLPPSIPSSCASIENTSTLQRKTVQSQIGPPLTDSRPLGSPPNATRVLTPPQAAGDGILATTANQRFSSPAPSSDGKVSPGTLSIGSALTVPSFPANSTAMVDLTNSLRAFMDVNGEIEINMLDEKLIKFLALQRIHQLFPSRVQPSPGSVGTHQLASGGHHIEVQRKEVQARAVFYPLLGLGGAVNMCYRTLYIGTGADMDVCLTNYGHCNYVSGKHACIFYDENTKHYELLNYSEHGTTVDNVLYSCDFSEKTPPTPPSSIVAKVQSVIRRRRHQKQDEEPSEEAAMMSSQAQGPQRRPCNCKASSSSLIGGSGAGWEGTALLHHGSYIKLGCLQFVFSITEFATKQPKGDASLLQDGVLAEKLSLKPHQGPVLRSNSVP
substance,measurement,setting,value
"Paired amphipathic helix protein Sin3b, O75182",listed as a hit,[1],yes
same,listed as a hit,[2],yes

# Source: article PMC10156912
